# PubChem BioAssay
# The source made the active and inactive calls.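 Rule for the calls: active = visually confirmed hit in the image check and inhibition above 20%; inconclusive = visually confirmed hit but inhibition not above 20%; inactive = no visual hit in the image check.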
# Assay: inhibitors of E-selectin induction by TNFa, primary screen, imaging, HUVEC, immunofluorescence, MLSMR starter and 10KST1 sets (AID 487);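 for inhibition: signal is fraction of cell area covered by stained E-selectin grains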;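 for nuclei count: 100% = median nuclei count of all wells on the same plate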
# Conditions: HUVEC TNFalpha-induced E-selectin immunofluorescence imaging, at 2 µM; inhibition: stronger effect = higher value; nuclei count: measured here: cell number, toxicity
Structure (SMILES),inhibition,nuclei count [%]
CCSc1nc2c(c(=O)n(C)c(=O)n2C)n1Cc1ccc(Cl)cc1,-15.6% (inactive),112
COc1ccccc1N1CCN(C(=O)c2oc3cc(C)c(C)cc3c2C)CC1,-46.9% (inactive),87.3
CC(C)CCNC(=O)NC(=O)CSc1nnc(-c2ccccc2Br)o1,-32.9% (inactive),125
C=CCSc1ncccc1C(=O)O,-36.4% (inactive),111
CC1CCc2nc(NC(=O)CN3CCN(Cc4ccc5c(c4)OCO5)CC3)sc2C1 (stereo not given),-24.4% (inactive),97.3
CC(=O)CC(=O)Nc1ccccc1NC(C)=O,-17.4% (inactive),110
CC(C)OC(=O)CSc1nnc(Cc2ccccc2)n1Cc1ccco1,44% (inactive),100
O=C(NCCN1CCCC1)C1COc2ccccc2O1 (stereo not given),-28.7% (inactive),100
COC(=O)c1ccc2c(=O)n(Cc3ccco3)c(SCC(=O)Nc3ccc(C)c(Cl)c3)nc2c1,4.9% (inactive),91
CCC1(CC)C(=O)C(C)(C)C(=O)OC1c1cccs1 (stereo not given),-18.3% (inactive),110
CCOc1ccc(OCC)c2sc(C)nc12,1% (inactive),106
CC(=O)Nc1cccc(-c2nnc(-c3ccccc3)o2)c1,-93.4% (inactive),136
CCOC(=O)C1=C(C)NC(=O)C(C#N)C1c1ccco1 (stereo not given),-59.3% (inactive),127
O=C1CN=C(Nc2cccc(C(F)(F)F)c2)N1C1CCCC1,-375% (inactive),149
COc1ccc(-c2nnc3ccc(SC(C(C)=O)C(C)=O)nn23)cc1OC,-47.2% (inactive),94
